Here are results for seven compounds from PubChem BioAssay (NCI).

Compounds without any hit were thinned out: in the full panel of roughly 83,000, 20% have a hit.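 Method: cells in 96-well plates; compound added at one concentration; 48 h incubation; percent growth measured; values under 10 scored active.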 A number with no mark means an inactive call. Active and inactive are the calls of the source.

Assay in all cases: NCI-60 one-dose screen, 48 h (100 = growth as untreated, 0 = no growth, -100 = all killed)
Holding throughout (conditions): 10 µM unless noted

Experiment [1] relates to HCT-15 colon.
Experiment [2] has as its system HT29 colon.
In experiment [3] the test system is SNB-75 CNS.
Experiment [4] deals with SNB-19 CNS.
Experiment [5] has as its system U251 CNS.
The test system of experiment [6] is PC-3 prostate.
For experiment [7], the system named is SK-MEL-5 melanoma.
Experiment [8] deals with UACC-62 melanoma.
Experiment [9] has as its system LOX IMVI melanoma.
The test system of experiment [10] is SK-MEL-28 melanoma.
The test system of experiment [11] is SK-MEL-2 melanoma.
The subject of experiment [12] is EKVX NSCLC.
Experiment [13] deals with SN12C renal.
Experiment [14] concerns UO-31 renal.
The test system of experiment [15] is TK-10 renal.
Experiment [16] deals with ACHN renal.
Experiment [17] concerns CAKI-1 renal.
In experiment [18] the test system is A498 renal.
The test system of experiment [19] is CCRF-CEM leukemia.
The subject of experiment [20] is MOLT-4 leukemia.

Consider `CCCCCC#CC1OC23CCCCC2C(C#N)(C(=N)O3)C1(C#N)C#N` (stereo not given), for which the growth in experiment [1] was 102%; in [2], 88%; in experiment [3], 88.5%; in [4], 95%; in experiment [5] it was 96.4%; in [6], 81%. Moreover, the growth is 96.7% in experiment [7]; 83.1% in experiment [8]; 89.7% in [9]; 109% in experiment [10]; 93% in [11]; 97.1% in experiment [12]. In addition, the growth in [13] is 93%; in [14], 97.1%; in experiment [15], 108%; in experiment [16] it was 102%; in experiment [17], 101%; in [18], 93.6%. Besides, the growth in experiment [19] was 88.4%; in experiment [20], 99.9%.
For the compound `CC12OC(CC(O)C1O)n1c3ccccc3c3c4c(c5c6ccccc6n2c5c31)C(=O)N(CCN1CCOCC1)C4=O` (stereo not given), the growth in [1] was 9.81% (active); in [2] it was 2.31% (active); in experiment [3], -5.19% (active); in [4] it was 8.99% (active); in experiment [5] it was 3.67% (active); in [6], 7.32% (active). The growth was -44.5% (active) in experiment [7]; -52% (active) in [8]; -61.1% (active) in experiment [9]; 34.6% in [10]; 12.6% in experiment [11]; 32% in [12]. For the same compound, the growth was 10.3% in [13]; -9.86% (active) in [14]; -11.1% (active) in [15]; -59.7% (active) in [16]; 2.22% (active) in experiment [17]; -15.3% (active) in experiment [18]. Further, the growth in experiment [19] was 16.4%; in [20] it was 3.59% (active).
As to `N#Cc1c(N)nnn1Cc1cc(=O)oc2ccc(O)cc12`, the growth was 110% in experiment [1]; 102% in experiment [2]; 100% in experiment [3]; 102% in [4]; 103% in [5]; 97.3% in experiment [6]. The growth is 97.9% in experiment [7]; 99.9% in [8]; 102% in experiment [9]; 112% in [10]; 117% in experiment [11]; 117% in experiment [12]. In addition, the growth in experiment [13] was 106%; in experiment [14], 90.5%; in [15], 104%; in experiment [16], 106%; in experiment [17], 107%; in experiment [18], 102%. Further, the results for the growth in experiment [19] and in experiment [20] were 93.8% and 109%, respectively.
For the compound `C[N+]1=C(/C=C\C=C\c2ccccc2)C(C)(C)c2ccccc21`, the growth in experiment [1] was 14.2%; in experiment [2] it was 12.3%; in experiment [3], 81.8%; in experiment [4], 27.4%; in experiment [5] it was 14%; in [6], 30.7%. The growth is -39.7% (active) in [7]; -16.1% (active) in experiment [8]; 12.6% in [9]; -35.5% (active) in experiment [10]; 10.9% in experiment [11]; 31.5% in [12]. The growth is -2.25% (active) in experiment [13]; 39.3% in [14]; 50.3% in experiment [15]; 43.8% in experiment [16]; 38.4% in [17]; 61.2% in experiment [18]. For the same compound, the growth is -8.67% (active) in experiment [19] and 0.0688% (active) in experiment [20].
With `C#CCOCC1CN(C)C(=O)O1` (stereo not given), the growth in experiment [1] was 98.1%; in experiment [2], 99.5%; in experiment [3], 98.5%; in [4] it was 107%; in [5], 103%; in [6], 109%. In addition, the growth in [7] was 114%; in experiment [8], 112%; in experiment [9], 105%; in [10], 110%; in [11], 116%; in experiment [12] it was 115%. The growth in [13] was 103%; in [14], 97.1%; in [15], 110%; in [16], 105%; in experiment [17], 104%; in [18], 107%. The growth in [19] is 98.9%; in [20], 89.6%.
In the case of `O=C(NCCCN1CCCCC1)c1ccc(-c2nc3ccc4[nH]ncc4c3c3c2CCCC3)cc1`, the growth in experiment [1] was 58.4%; in experiment [2], 50.7%; in experiment [3] it was 17.6%; in experiment [4], 78.2%; in [5], 66.7%; in experiment [6], 29%. In addition, the growth in experiment [7] is 76.2%; in experiment [8] it was 62.6%; in experiment [9] it was 48.3%; in experiment [10], 72.2%; in [11], 81.4%; in experiment [12], 67.4%. Also, the growth in experiment [13] was 50.4%; in experiment [14], 54.4%; in [15] it was 43.7%; in experiment [16], 27.4%; in experiment [17] it was 10.9%; in experiment [18], -10% (active). In addition, the growth is 21.6% in experiment [19] and 18.4% in experiment [20].
Regarding `Cc1oc2c(Cc3ccc(NC(=O)c4ccc(Cl)cc4)cc3)ncnc2c1C(=O)NO`, the growth in [1] is 103%; in [2] it was 89.6%; in experiment [3] it was 106%; in [4], 105%; in [5], 104%; in experiment [6], 97.7%. Also, the growth in [7] was 86.1%; in experiment [8], 89.9%; in experiment [9], 102%; in experiment [10], 107%; in experiment [11], 88.3%; in experiment [12], 102%. The growth in [13] was 103%; in experiment [14] it was 85.4%; in experiment [15], 95.6%; in experiment [16], 106%; in experiment [17], 98.9%; in experiment [18], 85.2%. The growth in experiment [19] is 90.9%; in experiment [20], 82.5%.
